Bioassay records (PubChem)
NTMT1 inh – Primary qHTS for Inhibitors of N-terminal methyltransferase 1 (NTMT1): MTaseGlo Assay | N-terminal Xaa-Pro-Lys N-methyltransferase 1 (Homo sapiens), Q9BV86 | NTMT1 MTase-Glo SAH luminescence, purified enzyme | Potency, µM (doses to about 114 µM), for the others: at the top dose activity change, negative = inhibition, most hits filed as inhibitors | hit rate 2.5% among 59,000 | AID 1645870, 2021;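 further: potency means the concentration at half of the fitted maximal effect; plate controls were DMSO vehicle for no effect and no enzyme for full effect; nearly all actives have a fitted effect of over 65% in size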
Target sequence (Q9BV86 whole entry, looked up): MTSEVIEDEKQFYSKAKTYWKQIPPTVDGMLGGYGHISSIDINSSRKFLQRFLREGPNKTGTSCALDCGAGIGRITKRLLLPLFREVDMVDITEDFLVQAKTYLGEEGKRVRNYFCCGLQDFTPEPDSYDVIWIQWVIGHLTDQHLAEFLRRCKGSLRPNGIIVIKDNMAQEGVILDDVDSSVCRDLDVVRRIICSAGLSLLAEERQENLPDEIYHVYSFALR
FH mod – Identification of activators of human fumarate hydratase by quantitative high-throughput screening; Fumarate hydratase, mitochondrial (Homo sapiens), P07954; FH coupled MDH/diaphorase resazurin fluorescence, 15 min; hit rate 0.22% among 54,000; Potency, µM (series often up to 79.9 µM), for the others: top-dose activity change, negative = inhibition, most hits filed as inhibitors; further: potency means the concentration at half of the fitted maximal effect; on the % scale 0 is the no-effect control and ±100 the full control effect; the screen sought activators but most active calls are inhibition curves; nearly all actives have a fitted effect of over 45% in size
SKOV3 invasion – Primary qHTS assay for Inhibitors of ovarian cancer metastasis using an organotypic tumor microenvironment (TME) model; SKOV3ip1-GFP adhesion/invasion on 3D omental model, fluorescence; Potency, µM (highest dose often 45.8 µM), without a hit: at the highest dose activity change, negative = inhibition, actives largely listed as inhibitors; AID 1963576, 2024; hit rate 0.1% among 46,000;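 further: potency means the concentration at half of the fitted maximal effect; plate controls were DMSO wells for no effect and tomatine positive control wells for full effect; nearly all actives have a fitted effect of over 65% in size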
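qHTS, 4-pt dose (0.36-46 umol/L); SKOV3ip1-GFP, 1,200 cells/well, no FBS; primary omental fibroblast/mesothelial co-culture 48 h pre-grown; 2 h RT + 16 h 37 C; PBS wash, 4% PFA; GFP count 488/509 nm.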
DRV1 agonist – qHTS for Agonists of Human Resolvin D1 Receptor DRV1; CHO-K1 GPR32 beta-arrestin PathHunter luminescence, 90 min; zero percent set by DMSO-only wells; activation, % at 76.9 µM; hit rate 2.5% among 48,000; AID 1346428, 2018;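 active means activation of at least 60% and not above a set upper limit, about 1 call in 100 departs from these limits; inconclusive means activation of 40% to 60%, or above that upper limit; inactive means activation under 40%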; further: 0% is about no effect
Target sequence (O75388 whole entry, looked up): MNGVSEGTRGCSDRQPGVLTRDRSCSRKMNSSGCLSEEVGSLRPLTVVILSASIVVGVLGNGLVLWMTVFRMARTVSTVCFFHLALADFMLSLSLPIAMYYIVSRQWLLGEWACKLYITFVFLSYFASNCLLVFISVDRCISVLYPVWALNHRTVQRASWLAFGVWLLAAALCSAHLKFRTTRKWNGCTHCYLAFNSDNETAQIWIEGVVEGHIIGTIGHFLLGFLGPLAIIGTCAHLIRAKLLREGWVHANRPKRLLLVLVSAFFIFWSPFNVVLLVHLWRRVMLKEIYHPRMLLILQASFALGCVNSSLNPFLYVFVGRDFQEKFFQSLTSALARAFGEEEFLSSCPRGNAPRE
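GPR32 activation in stably transfected CHO-K1 cells, detected as beta-arrestin recruitment by enzyme-fragment complementation. Compound exposure: 90 min, 37 °C.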
An asterisk follows results filed as active; ! = a repeat was not active; [ ] = remark or other dose. This is a sample that favours compounds with a hit; in the whole collection about 3.8% have one here. Unless noted, the call rests on the fitted dose curve; in most records, active means well fitted curve in the direction sought with a large enough effect; inconclusive means small, poorly fitted or top-dose-only effect, or another doubt; inactive means no such curve, though single readings can be large; an effect the other way counts as inactive or inconclusive.

`COc1ccc(CCNC(=O)c2ccc3[nH]c(C)c(C)c3c2)cc1OC` gave NTMT1 inh -30%, FH mod inconclusive, SKOV3 invasion 16% and DRV1 agonist 113*.
COc1cccc(Oc2nc(C)nc3c2oc2ccccc23)c1 was read as NTMT1 inh -11%, FH mod -13%, SKOV3 invasion -11% and DRV1 agonist -14.
Screening Cc1ccc(C)c(CN2C(=O)c3ccccc3S(=O)c3ccc(C(=O)N4CCN(c5cccc(Cl)c5)CC4)cc32)c1 (stereo not drawn) returned NTMT1 inh -1%, FH mod -26%, SKOV3 invasion 12% and DRV1 agonist -2.
CN(C)c1ccc(CNC(=O)c2ccc(NC(=O)N3CCCCc4ccccc43)cc2)cc1 was read as NTMT1 inh -13%, FH mod inconclusive, SKOV3 invasion -2% and DRV1 agonist -9.
For Cc1cc(C2CCCCC2)n(O)c(=O)c1 the results were NTMT1 inh inconclusive, FH mod 13%[53.3 µM], SKOV3 invasion -10% and DRV1 agonist 77*.
Screening CC(=O)N1c2ccccc2CC1C(=O)N1CCN(c2ccccc2F)CC1 (stereo not drawn) returned NTMT1 inh -2%, FH mod -2%, SKOV3 invasion inactive and DRV1 agonist -14.
`O=C(Nc1ncc([N+](=O)[O-])s1)c1cccs1` gave NTMT1 inh 40µM*, FH mod 0%[53.3 µM] and DRV1 agonist -40.
For CCN(c1cccc(C)c1)S(=O)(=O)c1ccc2[nH]cc(C(=O)NCCCOC)c(=O)c2c1 the results were NTMT1 inh -1%, FH mod -22%, SKOV3 invasion inactive and DRV1 agonist 97*.
Screening Cc1nnc(N2CCN(C(=O)NCCC(C)C)CC2)c2nn(-c3ccc(Cl)cc3)c(C)c12 returned NTMT1 inh -5%, FH mod -7%, SKOV3 invasion -5% and DRV1 agonist -9.
Screening Cc1ccc(-c2nc3ccccc3[nH]2)cc1NC(=O)COc1cccc(C)c1C returned NTMT1 inh -16%, FH mod 12%, SKOV3 invasion -3% and DRV1 agonist 32.
`COc1ccc(OC)c(CCNC(=O)c2ccc3[nH]c(C)c(C)c3c2)c1` gave NTMT1 inh -6%, FH mod -20%, SKOV3 invasion 1% and DRV1 agonist -7.
`Cc1ccc2oc(-c3cc(NC(=O)Cc4ccccc4)ccc3Cl)nc2c1` gave SKOV3 invasion inactive and DRV1 agonist 64*.
Cn1c(=O)c2c(nc(SCC(=O)Nc3ccccc3F)n2Cc2ccc(Cl)cc2)n(C)c1=O was read as NTMT1 inh 11%, FH mod 3%, SKOV3 invasion inactive and DRV1 agonist 4.
For COc1ccccc1-c1cc(Nc2cccc(CS(N)(=O)=O)c2)ncn1 the results were NTMT1 inh 35µM* and FH mod 7%.
`Cc1cccc(NC(=O)N2CCc3c(sc4c3CCCC4)C2c2ccc(F)cc2)c1` (stereo not drawn) gave NTMT1 inh -21%, FH mod -8%, SKOV3 invasion 3% and DRV1 agonist 9.
For Cc1ccc(NC(=O)Cn2nc(Cc3ccncc3)c3ccccc3c2=O)c(Cl)c1 the results were NTMT1 inh inconclusive, FH mod -11%, SKOV3 invasion 8% and DRV1 agonist -18.
CCCCCCNC(=O)CCc1c(C)nc2nc(-c3cc(OC)cc(OC)c3)nn2c1C was read as NTMT1 inh 89µM*, FH mod -6%, SKOV3 invasion 9% and DRV1 agonist -1.
`CC(C)(CC(=O)NCc1ccc(Cl)cc1Cl)CC1=NS(=O)(=O)c2ccccc2N1` gave NTMT1 inh 2%, FH mod -29%, SKOV3 invasion -16% and DRV1 agonist 110*.
COc1ccccc1NC(=O)N1CCN(c2ccc3nnc(-c4ccc(F)cc4)n3n2)CC1 was read as NTMT1 inh 79µM*, FH mod -14%, SKOV3 invasion 8% and DRV1 agonist 5.
Fc1ccc(NCc2cccn2-c2nnc(N3CCOCC3)s2)cc1 was read as NTMT1 inh -4%, FH mod -11%, SKOV3 invasion -22% and DRV1 agonist 67*.
O=C(NCCc1csc(-c2cccnc2)n1)c1ccc(F)c(F)c1 was read as NTMT1 inh 1%, FH mod -3%, SKOV3 invasion inactive and DRV1 agonist inconclusive.
`C[C@H](Oc1cc(-c2cnn(C3CCNCC3)c2)cnc1N)c1c(Cl)ccc(F)c1Cl` gave NTMT1 inh inconclusive and FH mod -3%.
Screening Cc1ccccc1Cn1nc(C)c(NC(=O)c2cc(CC(C)C)on2)c1C returned SKOV3 invasion -1% and DRV1 agonist 64*.
For COc1ccc(CNC(=O)C(=O)Nc2ccccc2OC)cc1 the results were NTMT1 inh 15%, FH mod -18%, SKOV3 invasion 6% and DRV1 agonist -5.
Cc1ccc(NC(=O)c2sc3ccccc3c2Cl)cc1 was read as NTMT1 inh 6%, FH mod 10%, SKOV3 invasion 9% and DRV1 agonist 18.
For CCN(CCCNC(=O)c1cc2c(=O)[nH]c3ccccc3c2s1)c1ccccc1 the results were NTMT1 inh 2%, FH mod 4%, SKOV3 invasion inactive and DRV1 agonist -12.
For CCOc1ccc(CNC(=O)CCn2cccn2)cc1OC the results were NTMT1 inh -4%, FH mod 4%, SKOV3 invasion 1% and DRV1 agonist 2.
For CCN(CCCNC(=O)c1cc2cc3ccc(OC)cc3nc2s1)c1ccccc1 the results were NTMT1 inh 89µM*, FH mod 8%, SKOV3 invasion inconclusive and DRV1 agonist 96*.
`CC(C)(C)c1ccc(O)c(O)c1` gave NTMT1 inh 4.5µM*, FH mod 40µM* and DRV1 agonist inconclusive.
`CN(C)CCNC(=O)C1CCN(Cc2cc3ccccc3n2Cc2ccccc2)CC1` gave NTMT1 inh inconclusive, FH mod -4%, SKOV3 invasion inconclusive and DRV1 agonist 64*.
CCN(CC)CCn1c(-c2ccccc2)csc1=Nc1ccccc1 was read as NTMT1 inh -2%, FH mod -10%, SKOV3 invasion 4% and DRV1 agonist 85*.
`Cc1ccsc1CNc1ncnc2ccc(-c3c(C)noc3C)cc12` gave NTMT1 inh -1%.
For Cc1ccc(/C=C/c2onc(C)c2S(=O)(=O)N2CCC(C(=O)NCc3ccco3)CC2)cc1 the results were NTMT1 inh -3%, FH mod -4%, SKOV3 invasion 23% and DRV1 agonist 88*.
Screening COc1cc(S(=O)(=O)NCCc2c(C)[nH]c3ccccc23)c(C)cc1C returned NTMT1 inh 0%, FH mod -21%, SKOV3 invasion inactive and DRV1 agonist 78*.
`CC(C)(C)C(=O)Nc1ccc(Cl)c(-c2nc3ccccc3[nH]2)c1` gave NTMT1 inh 0%, FH mod -4%, SKOV3 invasion -4% and DRV1 agonist 88*.
